The inhibition is the change of the read-out against control, counted positive when it falls.

Our source for the inhibition values is PubChem BioAssay AID693 (University of Pittsburgh Molecular Library Screening Center, 2007).

Each structure is given as a SMILES string. Screen size: about 97,000 compounds; about 130 (0.13%) were called active. Only a selection was taken, and actives are over-represented in it overall. A number with no mark means an inactive call. Cut-off read from the data, not from the text of the source: active = inhibition above about 34% (passing the limit was not always enough); inactive = the rest.

Serine/threonine-protein kinase PLK1 (Homo sapiens), sequence (P53350 whole entry, looked up): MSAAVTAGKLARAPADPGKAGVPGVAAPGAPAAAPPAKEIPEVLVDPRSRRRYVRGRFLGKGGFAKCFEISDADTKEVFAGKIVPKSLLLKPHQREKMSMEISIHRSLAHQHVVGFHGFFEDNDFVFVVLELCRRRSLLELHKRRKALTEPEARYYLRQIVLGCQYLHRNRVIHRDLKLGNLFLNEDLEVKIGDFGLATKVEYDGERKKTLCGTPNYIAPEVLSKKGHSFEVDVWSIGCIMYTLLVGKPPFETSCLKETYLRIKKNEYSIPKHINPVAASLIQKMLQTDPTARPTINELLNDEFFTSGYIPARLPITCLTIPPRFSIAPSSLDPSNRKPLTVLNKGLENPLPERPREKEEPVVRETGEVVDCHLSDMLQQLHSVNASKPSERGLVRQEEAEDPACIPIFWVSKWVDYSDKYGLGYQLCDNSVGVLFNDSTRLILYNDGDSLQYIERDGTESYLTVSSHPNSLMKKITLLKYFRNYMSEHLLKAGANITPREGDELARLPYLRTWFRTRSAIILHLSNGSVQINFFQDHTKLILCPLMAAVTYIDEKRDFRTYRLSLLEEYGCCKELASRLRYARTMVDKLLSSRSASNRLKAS

This test concerns the target Serine/threonine-protein kinase PLK1 (Homo sapiens) (UniProt P53350). Put plainly: blockers of phosphopeptide binding to Plk1 PBD – biochemical, fluorescence polarization, primary screen (AID 693). Conditions: active compounds read high,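 tested at about 20 µM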.
Turning to `Cn1c(=O)n(C)c2cc(/C=N/NC(=O)c3cccc(Br)c3)ccc21`, the inhibition was -16.4%.

For `CS(=O)(=O)N(CC(=O)N1CCN(c2ccc(F)cc2)CC1)C1CCCCC1`, the inhibition is -6.27%.

Regarding `O=C(NCCCN1CCOCC1)c1cnn2c(-c3ccccc3)cc(-c3ccccc3)nc12`, the inhibition is -14.2%.

With `COc1ccccc1C(=O)Nc1ccc(NC(=O)c2ccco2)c(C)c1`, the inhibition is -21.6%.

With `Cc1c(NC(=O)CCCOc2ccccc2)cccc1[N+](=O)[O-]`, the inhibition is 6.93%.

`Nc1ccccc1SCc1cc([N+](=O)[O-])cc2c1OCOC2`: the inhibition was 17.1%.

As for `CC(C)OC(=O)CN1C(=O)C(=O)c2ccccc21`, the inhibition is -13.6%.

For `CN(C)c1ccnc(Oc2ccc(F)cc2)c1C#N`, the inhibition was -3.95%.

On to `CN(C)C(CNC(=O)CCCOc1ccccc1)c1ccco1` (configuration not stated), for which the inhibition was -20%.

In the case of `Cc1ccc(NC(=O)Nc2ccc3oc(C)nc3c2)cc1`, the inhibition is 8.59%.

As for `O=C(Nc1ccccc1-c1nnn(CC(=O)N2CCCc3ccccc32)n1)c1cccc(Cl)c1`, the inhibition was -7.34%.

As for `Cc1cccc(COc2ccccc2/C=N/Nc2ccc([N+](=O)[O-])cc2)c1`, the inhibition is 0.38%.

As for `N#C/C(=C(\O)CCl)c1nnc2n1CCCCC2`, the inhibition was -0.62%.

Take `N#Cc1ccccc1CN1C(=O)S/C(=C/c2cccn2-c2cccc(C(=O)O)c2)C1=O`: the inhibition is -6.67%.

As for `Cc1nn(Cc2ccccc2)c2c1C(c1ccccc1)C(C#N)=C(N)O2` (configuration not stated), the inhibition is 17%.

Regarding `O=C(CNS(=O)(=O)c1ccc(Br)s1)N1CCN(C(=O)c2ccco2)CC1`, the inhibition is -13%.

For `Cc1nnc(NC(=O)Cn2c(=O)sc3ccccc32)s1`, the inhibition was 12.9%.

With `O=C(Nc1ccccc1)OCc1cn(-c2ccc(Cl)cc2)nn1`, the inhibition was 6.75%.

`Cc1cnc(NC(=O)C2CCCC2)s1`: the inhibition is -23.2%.

As to `COc1ccc(C)cc1NC(=O)CCC(=O)Nc1nnc(C(F)(F)F)s1`, the inhibition was 19%.

In the case of `O=c1c([N+](=O)[O-])cc(C(F)(F)F)cn1Cc1cccc(Cl)c1`, the inhibition was 2.97%.

For the compound `CC(C)(C)C(=O)Nc1ccc(C(=O)N/N=C/c2ccccc2OC(=O)c2ccc(Cl)cc2Cl)cc1`, the inhibition is 44.2%.

With `O=C(NCCc1ccccc1)/C(=C\c1ccc([N+](=O)[O-])cc1)NC(=O)c1ccccc1`, the inhibition is 55.4% (active).

Regarding `Cc1ccccc1NC(=S)Nc1cccc([N+](=O)[O-])c1`, the inhibition is 34.5%.

Regarding `COCCCNCC(=O)Nc1sc(C)c(C)c1C(=O)OC`, the inhibition is -27.8%.

Take `COc1ccc(-c2nnc(SCC(=O)c3ccc4c(c3)OCCO4)o2)cc1`: the inhibition was -3.12%.

As for `CCOC(=O)c1cc(C#N)c(N2CCCCC2)nc1-c1ccccc1`, the inhibition is 20%.

For the compound `CCCc1ccc(OCc2ccc(C(=O)N/N=C/c3cccc([N+](=O)[O-])c3)o2)c(OC)c1`, the inhibition was -2.94%.

Regarding `CCC(=O)NC(Nc1nc2ccc(C)cc2s1)(C(=O)OC)C(F)(F)F` (configuration not stated), the inhibition was -11.3%.

Turning to `COC(=O)c1ccc(C(=O)OC)c(NC(=S)N2CCCCC2)c1`, the inhibition was -20.3%.

On to `COc1cc(C(=S)N2CCOCC2)cc(OC)c1OC(=O)c1cc([N+](=O)[O-])cc([N+](=O)[O-])c1`, for which the inhibition is -2.97%.

For `Cc1ccc(Cl)cc1NC(=O)COC(=O)C1CCCCC1`, the inhibition is -19.8%.

With `O=C(OCc1cn(-c2ccc(Cl)c(Cl)c2)nn1)c1ccccc1Cl`, the inhibition was 1.36%.

Consider `COc1cc(C(=O)N2CCN(C/C=C/c3ccccc3)CC2)cc(OC)c1C`, for which the inhibition is -11.1%.

Turning to `CCOC(=O)c1cc2n(c1N)-c1ccccc1C2=O`, the inhibition is 45.1% (active).

`CCOc1cc(/C=C2/N=C(c3ccc(C(C)(C)C)cc3)OC2=O)cc(Cl)c1OS(C)(=O)=O`: the inhibition is -6.59%.

Take `Cc1cc(NC(=O)/C=C/C(=O)N(c2ccccc2C)C(C(=O)NC2CCCC2)c2ccc(F)cc2)no1` (configuration not stated): the inhibition is -15.6%.

Regarding `N#CCSc1nc2ccc(N3CCOCC3)cc2c(=O)n1CCc1ccccc1`, the inhibition is -3.34%.

Consider `C/C(=N\NC(=O)c1ccc(C)cc1)C1C(=O)c2ccccc2C1=O`, for which the inhibition is -15.6%.

For the compound `COc1ccc(C(=O)Nc2ccc(CN3CCOCC3)cc2)cc1`, the inhibition was -5.41%.

`CCCCCCC(=O)Nc1nc(C)c(-c2csc(Nc3cccc(OC)c3)n2)s1`: the inhibition was -14.7%.

Take `COC(=O)c1nc2ccccc2s1`: the inhibition was -0.85%.

With `O=C1/C(=C\Nc2ccccc2)CCN1c1ncccn1`, the inhibition is 13.5%.

In the case of `Cn1c(Cc2cccc3ccccc23)nnc1SCC(=O)N1CCN(c2cccc(Cl)c2)CC1`, the inhibition was 23.1%.

On to `Cc1cc(C)c(S(=O)(=O)c2ccccc2)c(OC(=O)c2c(F)cccc2Cl)n1`, for which the inhibition is -3.99%.

In the case of `O=C(N/N=C/c1ccc(O)cc1)/C(=C/c1ccc([N+](=O)[O-])cc1)NC(=O)c1ccccc1`, the inhibition was -6.05%.

In the case of `CC(C)(C)NC(=O)Cn1cnc([N+](=O)[O-])n1`, the inhibition is -13.3%.

As for `CC(=NCc1ccco1)c1c(C(F)(F)F)[nH]n(-c2nc3ccccc3s2)c1=O`, the inhibition is 9.65%.

With `O=C(O)C1CC=CCC1C(=O)Nc1ccccc1C(=O)N1CCN(c2ccccc2)CC1` (configuration not stated), the inhibition is 2.13%.

For `CCOc1cc(CNCCN(C)C)c(Cl)cc1OCC(=O)NCCc1ccccc1`, the inhibition is 9.84%.

For the compound `COc1ccc(C2=NOC3(CC(=O)N(c4ccc(C)cc4)C3=O)C2)cc1` (configuration not stated), the inhibition was 13.3%.

Consider `Cc1nc2cc(NC(=O)NCc3ccccc3)ccc2o1`, for which the inhibition is -8.52%.

With `O=C(COC(=O)c1ccccc1SCC(=O)NC1CCCCC1)NC1CCCCC1`, the inhibition was 45.4%.

As for `CCOC(=O)C(=O)Nc1nc(-c2ccccc2)c(CC)s1`, the inhibition was 12.1%.

As to `C/C(=N\NS(=O)(=O)c1cccc([N+](=O)[O-])c1)c1cc2ccccc2o1`, the inhibition was 22%.

Consider `CN(CC(=O)Nc1cccc2c1CCCC2)S(=O)(=O)c1ccc(Cl)cc1`, for which the inhibition is -30%.

On to `COc1ccc(S(=O)(=O)NCc2ccc(C(=O)N(C)Cc3ccco3)cc2)cc1`, for which the inhibition was -4.97%.

`O=C(CCc1ccccc1)NCc1cccnc1`: the inhibition is 22.9%.

Take `CCNc1nc(NC(C)C)nc(OCCOC(=O)c2ccccc2)n1`: the inhibition was -7.64%.

Consider `CC(=O)NS(=O)(=O)c1ccc(NC(=O)/C=C/c2ccccc2Cl)cc1`, for which the inhibition was 18.9%.

`CCC(C)(C)c1ccc(Oc2ccc(NC(=O)COC(=O)C3=COCCO3)cc2)cc1`: the inhibition is 1.77%.

Regarding `O=C(NC1CCCC1)C(c1ccccn1)N(C(=O)c1csnn1)C1CCCC1` (configuration not stated), the inhibition was -11.5%.

Turning to `C/C(=N\NC(=O)c1ccccc1C)c1ccc(N2CCOCC2)cc1`, the inhibition was -3.42%.

`COc1ccccc1NC(=O)CC(NCCN(C)C)C(=O)O` (configuration not stated): the inhibition is 0.85%.

As to `Cc1ccc2[nH]c(=O)c(CN(CCCN(C)C)C(=O)Nc3cccc(Cl)c3)cc2c1`, the inhibition is 3.64%.

In the case of `O=C1c2ccccc2C(=O)c2c1cccc2N1CCN(Cc2ccccc2)CC1`, the inhibition was -20.8%.

On to `O=C(Cc1ccc(S(=O)(=O)N2CCCC2)s1)NC1CCCCCC1`, for which the inhibition is -9.65%.

As to `CCCC(O)(c1ccc(OC)cc1)C(CN(C)C)c1ccccc1` (configuration not stated), the inhibition was 3.1%.

`Cc1ccc(-n2nc(N)c3c(=O)oc(N(C)C)nc32)cc1`: the inhibition is 13.8%.

`CC1CC(C)CN(S(=O)(=O)c2cccc(C(=O)N3C(=O)c4cccc(N)c4C3=O)c2)C1` (configuration not stated): the inhibition was 24.3%.

Take `O=C(CCCn1c(SCC(=O)c2ccccc2)nc2ccccc2c1=O)NCC1CCCO1` (configuration not stated): the inhibition is 8.37%.

As for `COc1cc(/C=C2/C(=O)ON=C2C)ccc1OCc1ccccc1F`, the inhibition was -10.3%.

Turning to `COC(=O)c1sccc1NC(=O)CCC1CCCC1`, the inhibition was -8.56%.

As to `CCC1(C)Cc2c(sc3nnn(CC(=O)Nc4ccc(Cl)cc4)c(=O)c23)CO1` (configuration not stated), the inhibition is -26.3%.

For the compound `O=c1c2ccccc2nnn1CSc1nnnn1-c1ccccc1`, the inhibition was -3.85%.

For the compound `CCc1ccc2nc3sc(C(=O)Nc4nnc(CC)s4)c(N)c3cc2c1`, the inhibition was -67.7%.

With `O=C(CCc1ccc(S(=O)(=O)NC2CCCCC2)cc1)NCc1ccccc1`, the inhibition was 10.4%.

For the compound `Cc1ccc(NC(=O)COc2ccc(-n3ccnc3)cc2)cc1Cl`, the inhibition is 2%.

Take `CCOC(=O)C1CSC(CC(=O)Nc2ccc(OCC)cc2)C(=O)N1` (configuration not stated): the inhibition is 13.9%.

Take `CNC(=O)/C(=C\C=C\c1ccccc1)NC(=O)c1ccc([N+](=O)[O-])cc1`: the inhibition is -9.26%.

In the case of `COc1ccc(NC(=O)Cn2c(-c3ccc(OC)cc3)cn(-c3ccc(C)cc3)c2=O)cc1`, the inhibition was 4.16%.

`COCCOC(=O)c1sc(=S)n(CCOC)c1N`: the inhibition is -9.37%.

Consider `COC(=O)c1ccc(Cc2ccccc2)o1`, for which the inhibition was -14.5%.

Take `COc1ccccc1-c1nc(C#N)c(N2CCC(C(N)=O)CC2)o1`: the inhibition was 33.2%.

On to `O=C(Nc1ccc2sc3ccccc3c(=O)c2c1)c1ccccc1Cl`, for which the inhibition was 6.33%.

Regarding `C/C(=N\NC(=O)Cc1ccc(Cl)cc1)c1ccccn1`, the inhibition is 4.4%.

As to `Cc1[nH]c(=O)c(C(=O)/C=C/c2ccccc2)c2c1CCCC2`, the inhibition is -8.98%.

In the case of `Cc1ccc(S(=O)(=O)Oc2ccc(/C=N/NC(=O)c3c(Cl)cnn3C)cc2)cc1`, the inhibition was 14.5%.

Take `CCC(C)c1ccc(O)c(/C=N/O)c1` (configuration not stated): the inhibition was 8.06%.

`CC(=O)c1ccc(Cc2ncc(C(F)(F)F)cc2Cl)s1`: the inhibition was 25.2%.

Take `O=[N+]([O-])c1cccc(-c2nnc3c4ccccc4c4ccccc4n23)c1`: the inhibition was -7.67%.

`O=c1c2c(nc3nc[nH]n13)CCC2`: the inhibition was 7.34%.
